# Source: PubChem BioAssay AID1159580 (chemical genetic matrix, 2015)
# The whole screen tested about 5,500 compounds, of which about 2,000 (36%) were called active. Not shown: some 18% with an inconclusive outcome. Some of the results follow. A number with no mark means an inactive call. Rule as the data show it: active = normalized growth mostly below about 0.91 (no sharp cut-off); inconclusive = no clear call, values can overlap the other calls; inactive = mostly above about 0.92.
# Assay: chemical genetic growth profiling, strain panel (AID 1159580);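 also: tested at 20 µM; growth read once vehicle control cultures reached saturation at 30 °C; 1 = growth at the plate median or of vehicle wells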
# Details: growth OD
compound,measurement,setting,value
Cc1ccc2c(c1)CC[C@H]1CC(=O)CC[C@]21C,normalized growth,"S. cerevisiae deletion strains, locus YKL009W, strain mrt4, stronger effect = lower value",0.982
same,normalized growth,"S. cerevisiae deletion strains, locus YKL068W, stronger effect = lower value",0.991
same,normalized growth,"S. cerevisiae deletion strains, locus YKL085W, strain MDH1 (second series), stronger effect = lower value",0.973
same,normalized growth,"S. cerevisiae deletion strains, locus YKL085W, strain MDH1, stronger effect = lower value",0.973
same,normalized growth,"S. cerevisiae deletion strains, locus YKL160W, strain elf1, stronger effect = lower value",1.01
same,normalized growth,"S. cerevisiae deletion strains, locus YKL190W, strain CNB1, stronger effect = lower value",0.997
same,normalized growth,"S. cerevisiae deletion strains, locus YKR001C, strain vps1, stronger effect = lower value",0.953
same,normalized growth,"S. cerevisiae deletion strains, locus YKR026C, strain gcn3, stronger effect = lower value",1.01
same,normalized growth,"S. cerevisiae deletion strains, locus YKR091W, strain srl3, stronger effect = lower value",1
same,normalized growth,"S. cerevisiae deletion strains, locus YLL001W, strain dnm1, stronger effect = lower value",0.999
same,normalized growth,"S. cerevisiae deletion strains, locus YLL026W, stronger effect = lower value",1.01
same,normalized growth,"S. cerevisiae deletion strains, locus YLL041C, strain sdh2, stronger effect = lower value",0.991
same,normalized growth,"S. cerevisiae deletion strains, locus YLR027C, strain aat2, stronger effect = lower value",0.989
same,normalized growth,"S. cerevisiae deletion strains, locus YLR039C, strain RIC1, stronger effect = lower value",0.925
same,normalized growth,"S. cerevisiae deletion strains, locus YLR058C, strain SHM2, stronger effect = lower value",0.998
same,normalized growth,"S. cerevisiae deletion strains, locus YLR102C, strain apc9, stronger effect = lower value",0.983
same,normalized growth,"S. cerevisiae deletion strains, locus YLR113W, strain HOG1, stronger effect = lower value",0.975
same,normalized growth,"S. cerevisiae deletion strains, locus YLR221C, strain rsa3, stronger effect = lower value",0.995
same,normalized growth,"S. cerevisiae deletion strains, locus YLR258W, strain gsy2, stronger effect = lower value",1
same,normalized growth,"S. cerevisiae deletion strains, locus YLR262C, strain YPT6 (second series), stronger effect = lower value",0.942
same,normalized growth,"S. cerevisiae deletion strains, locus YLR262C, strain YPT6, stronger effect = lower value",0.917
same,normalized growth,"S. cerevisiae deletion strains, locus YLR268W, strain sec22, stronger effect = lower value",1.01
same,normalized growth,"S. cerevisiae deletion strains, locus YLR320W, strain mms22, stronger effect = lower value",0.977
same,normalized growth,"S. cerevisiae deletion strains, locus YLR330W, strain CHS5, stronger effect = lower value",0.991
same,normalized growth,"S. cerevisiae deletion strains, locus YLR342W, strain FKS1 (second series), stronger effect = lower value",0.94
same,normalized growth,"S. cerevisiae deletion strains, locus YLR342W, strain FKS1, stronger effect = lower value",0.997
same,normalized growth,"S. cerevisiae deletion strains, locus YLR357W, strain rsc2, stronger effect = lower value",1.01
same,normalized growth,"S. cerevisiae deletion strains, locus YLR370C, strain arc18, stronger effect = lower value",1.02
same,normalized growth,"S. cerevisiae deletion strains, locus YLR371W, strain rom2, stronger effect = lower value",0.972
same,normalized growth,"S. cerevisiae deletion strains, locus YLR384C, strain iki3, stronger effect = lower value",1.01
same,normalized growth,"S. cerevisiae deletion strains, locus YLR418C, strain cdc73, stronger effect = lower value",0.923
same,normalized growth,"S. cerevisiae deletion strains, locus YML016C, strain PPZ1, stronger effect = lower value",0.984
same,normalized growth,"S. cerevisiae deletion strains, locus YML032C, strain rad52, stronger effect = lower value",0.972
same,normalized growth,"S. cerevisiae deletion strains, locus YML120C, strain ndi1, stronger effect = lower value",0.986
same,normalized growth,"S. cerevisiae deletion strains, locus YML124C, strain tub3, stronger effect = lower value",0.98
same,normalized growth,"S. cerevisiae deletion strains, locus YMR058W, strain fet3, stronger effect = lower value",1.01
same,normalized growth,"S. cerevisiae deletion strains, locus YMR078C, strain ctf18, stronger effect = lower value",0.969
same,normalized growth,"S. cerevisiae deletion strains, locus YMR125W, strain sto1, stronger effect = lower value",1
same,normalized growth,"S. cerevisiae deletion strains, locus YMR129W, stronger effect = lower value",1.01
same,normalized growth,"S. cerevisiae deletion strains, locus YMR205C, strain PFK2, stronger effect = lower value",1
same,normalized growth,"S. cerevisiae deletion strains, locus YMR223W, strain ubp8, stronger effect = lower value",0.966
same,normalized growth,"S. cerevisiae deletion strains, locus YMR231W, strain pep5, stronger effect = lower value",0.997
same,normalized growth,"S. cerevisiae deletion strains, locus YMR263W, strain SAP30, stronger effect = lower value",1.01
same,normalized growth,"S. cerevisiae deletion strains, locus YMR307W, strain GAS1, stronger effect = lower value",0.908
same,normalized growth,"S. cerevisiae deletion strains, locus YNL067W, strain RPL9B, stronger effect = lower value",0.999
same,normalized growth,"S. cerevisiae deletion strains, locus YNL071W, strain lat1, stronger effect = lower value",0.999
same,normalized growth,"S. cerevisiae deletion strains, locus YNL128W, strain TEP1, stronger effect = lower value",1.01
same,normalized growth,"S. cerevisiae deletion strains, locus YNL153C, strain GIM3, stronger effect = lower value",1.02
same,normalized growth,"S. cerevisiae deletion strains, locus YNL183C, strain NPR1, stronger effect = lower value",0.907
same,normalized growth,"S. cerevisiae deletion strains, locus YNL209W, strain ssb2, stronger effect = lower value",0.998
same,normalized growth,"S. cerevisiae deletion strains, locus YNL233W, strain BNI4, stronger effect = lower value",0.979
same,normalized growth,"S. cerevisiae deletion strains, locus YNL248C, strain rpa49, stronger effect = lower value",0.99
same,normalized growth,"S. cerevisiae deletion strains, locus YNL250W, strain rad50, stronger effect = lower value",0.979
same,normalized growth,"S. cerevisiae deletion strains, locus YNL271C, strain bni1, stronger effect = lower value",0.96
same,normalized growth,"S. cerevisiae deletion strains, locus YNL298W, strain CLA4, stronger effect = lower value",0.987
same,normalized growth,"S. cerevisiae deletion strains, locus YNL307C, strain MCK1, stronger effect = lower value",0.889 (active)
same,normalized growth,"S. cerevisiae deletion strains, locus YNL322C, strain KRE1 (second series), stronger effect = lower value",1
same,normalized growth,"S. cerevisiae deletion strains, locus YNL322C, strain KRE1, stronger effect = lower value",1
same,normalized growth,"S. cerevisiae deletion strains, locus YNR049C, strain mso1, stronger effect = lower value",1
same,normalized growth,"S. cerevisiae deletion strains, locus YNR052C, strain pop2, stronger effect = lower value",0.976
same,normalized growth,"S. cerevisiae deletion strains, locus YOL006C, strain TOP1, stronger effect = lower value",0.878
same,normalized growth,"S. cerevisiae deletion strains, locus YOL012C, strain htz1",1.46
same,normalized growth,"S. cerevisiae deletion strains, locus YOL147C, strain pex11, stronger effect = lower value",0.981
same,normalized growth,"S. cerevisiae deletion strains, locus YOR001W, strain rrp6, stronger effect = lower value",0.981
same,normalized growth,"S. cerevisiae deletion strains, locus YOR061W, strain CKA2, stronger effect = lower value",0.998
same,normalized growth,"S. cerevisiae deletion strains, locus YOR069W, strain VPS5, stronger effect = lower value",0.998
same,normalized growth,"S. cerevisiae deletion strains, locus YOR070C, strain gyp1, stronger effect = lower value",1
same,normalized growth,"S. cerevisiae deletion strains, locus YOR080W, strain dia2, stronger effect = lower value",0.994
same,normalized growth,"S. cerevisiae deletion strains, locus YOR083W, strain WHI5, stronger effect = lower value",1
same,normalized growth,"S. cerevisiae deletion strains, locus YOR106W, strain vam3, stronger effect = lower value",0.998
same,normalized growth,"S. cerevisiae deletion strains, locus YOR136W, strain idh2, stronger effect = lower value",0.993
same,normalized growth,"S. cerevisiae deletion strains, locus YOR144C, strain elg1, stronger effect = lower value",0.976
same,normalized growth,"S. cerevisiae deletion strains, locus YOR184W, strain ser1, stronger effect = lower value",0.895
same,normalized growth,"S. cerevisiae deletion strains, locus YOR231W, strain MKK1, stronger effect = lower value",0.981
same,normalized growth,"S. cerevisiae deletion strains, locus YOR265W, strain rbl2, stronger effect = lower value",1
same,normalized growth,"S. cerevisiae deletion strains, locus YOR270C, strain vph1, stronger effect = lower value",0.889
same,normalized growth,"S. cerevisiae deletion strains, locus YOR290C, strain snf2, stronger effect = lower value",1.01
same,normalized growth,"S. cerevisiae deletion strains, locus YOR316C, strain cot1, stronger effect = lower value",0.982
same,normalized growth,"S. cerevisiae deletion strains, locus YPL051W, strain arl3, stronger effect = lower value",1.01
same,normalized growth,"S. cerevisiae deletion strains, locus YPL055C, strain LGE1, stronger effect = lower value",0.99
same,normalized growth,"S. cerevisiae deletion strains, locus YPL078C, strain atp4, stronger effect = lower value",0.993
same,normalized growth,"S. cerevisiae deletion strains, locus YPL106C, strain sse1, stronger effect = lower value",1.03
same,normalized growth,"S. cerevisiae deletion strains, locus YPL240C, strain hsp82, stronger effect = lower value",1
same,normalized growth,"S. cerevisiae deletion strains, locus YPL241C, strain CIN2, stronger effect = lower value",0.993
same,normalized growth,"S. cerevisiae deletion strains, locus YPL256C, strain CLN2, stronger effect = lower value",0.965
same,normalized growth,"S. cerevisiae deletion strains, locus YPR119W, strain clb2, stronger effect = lower value",0.98
same,normalized growth,"S. cerevisiae deletion strains, locus YPR141C, strain kar3, stronger effect = lower value",0.976
same,normalized growth,"S. cerevisiae deletion strains, locus YPR163C, strain tif3, stronger effect = lower value",0.974
same,normalized growth,"S. cerevisiae deletion strains, locus YPR167C, strain met16, stronger effect = lower value",0.982
same,normalized growth,"S. cerevisiae deletion strains, strain wtn01, stronger effect = lower value",0.975
same,normalized growth,"S. cerevisiae strains, strain wild type, stronger effect = lower value",0.994
